Screening data deposited in PubChem by Broad Institute.
aSyn 5UTR act = Activators working through SNCA 5'UTR binding (MLPCN); activity score, % (tested at 7.5 µM), hits read low; alpha-synuclein 5'UTR reporter, activators screen; AID 1814; 300,000 compounds, 7.1% hits; in the data active means activity score below about -60%
A number is an active result. A selection follows.

For COc1ccc(NC(=O)/C=C/c2cccc(Br)c2)cn1 the results were aSyn 5UTR act -190.
Screening CC(C)(C)OC(=O)N/N=C/c1c[nH]c2ccccc12 returned aSyn 5UTR act -139.7.
For O=C(N/N=C/c1cn(-c2ccccc2)nc1-c1ccc2c(c1)OCCO2)c1ccncc1 the results were aSyn 5UTR act -99.
Screening Cc1cc(/C=C2\SC(=S)N(C)C2=O)c(C)n1-c1cccc(O)c1 returned aSyn 5UTR act -70.7.
Screening CC(C)(C)NC(=O)CSc1nc(-c2ccc(F)cc2)cs1 returned aSyn 5UTR act -181.
For COc1ccc2cnn(-c3ccc(OC(F)(F)Cl)cc3)c(=O)c2c1OC the results were aSyn 5UTR act -70.4.
O=C1c2ccccc2NC(c2cccc([N+](=O)[O-])c2)N1CCc1ccccc1 (stereo unspecified) was read as aSyn 5UTR act -136.
`COc1ccc(/C=C/c2nc(-c3ccccc3O)n[nH]2)cc1` gave aSyn 5UTR act -74.
Cc1cc(NC(=O)c2cc(-c3ccc(O)cc3)on2)no1 was read as aSyn 5UTR act -62.0.
O=C(COc1ccccc1)NCCSc1ccccc1 was read as aSyn 5UTR act -99.
Screening Oc1ccc(N=Nc2ccccc2C(F)(F)F)c2cccnc12 returned aSyn 5UTR act inactive.
Screening Cc1ccc(NC(=O)NCCN2C(=O)C3C4C=CC(C4)C3C2=O)cc1 (stereo unspecified) returned aSyn 5UTR act -81.
For COc1ccccc1C(=O)Nc1nnc(CCc2ccccc2)s1 the results were aSyn 5UTR act -213.2.
`O=C(OCC(=O)N1CCOCC1)c1ccccc1Cc1ccccc1` gave aSyn 5UTR act -183.
For C/C(=N/Nc1ccc([N+](=O)[O-])cc1)c1c[nH]c2ccccc12 the results were aSyn 5UTR act -171.2.
Cc1ccc(NC(=O)Nc2ccc(F)c(Cl)c2)cc1 was read as aSyn 5UTR act -165.
For CCCCN(CC)CCCNC(=O)c1cc2c(=O)n(CC)c3ccccc3c2s1 the results were aSyn 5UTR act -321.
Cc1cc(-c2nnc(SCC(=O)Nc3ccccc3C(F)(F)F)o2)c(C)n1-c1ccccc1 was read as aSyn 5UTR act -68.7.
`CCN(CC)CCOC(=O)c1ccc(NC(=O)CCCN2C(=O)S/C(=C/c3ccc(OC)cc3)C2=S)cc1` gave aSyn 5UTR act inactive.
O=C(Nc1ccc(F)cc1F)c1cc2ccccc2oc1=O was read as aSyn 5UTR act -156.
Screening c1ccc2sc(N3CCOCC3)nc2c1 returned aSyn 5UTR act -65.
Screening O=C(N/N=C/c1cn(-c2ccccc2)nc1-c1cccs1)c1ccc(Cl)cc1 returned aSyn 5UTR act -65.8.
For Oc1ccccc1/C=N/NC1=NCCCCC1 the results were aSyn 5UTR act -161.
`Cc1ccc(OCC(=O)N/N=C/C=C/c2ccco2)c(Br)c1` gave aSyn 5UTR act -64.
For Cc1ccc(C(=O)Nc2ccc(NC(=O)c3ccco3)c(C)c2)cc1 the results were aSyn 5UTR act -67.
COc1cccc(C(=O)Nc2nc3c(c(=O)[nH]2)CCCC3)c1 was read as aSyn 5UTR act -96.7.
For CC(C)CNC(=O)COCc1cc(-c2ccc3c(c2)OCO3)on1 the results were aSyn 5UTR act -77.
Screening CCn1c(C)c(C)c2cc(C(=O)NC3CCCCCC3)ccc21 returned aSyn 5UTR act -86.7.
Cc1occc1C(=O)N/N=C/C(Br)=C\c1ccccc1 was read as aSyn 5UTR act -108.0.
Screening CCCc1cc(C(=O)NC2CCCC2)no1 returned aSyn 5UTR act -94.
Screening CC(=O)Nc1ccc(NC2=C/C(=N/S(=O)(=O)c3cccs3)c3ccccc3C2=O)cc1 returned aSyn 5UTR act inactive.
For Cc1cccc(NC(=S)c2nc3ccccc3s2)c1 the results were aSyn 5UTR act -99.9.
O=C(Nc1nc2ccsc2c(=O)s1)c1ccc(F)cc1Cl was read as aSyn 5UTR act -117.3.
`N/C(=N\OC(=O)c1cc([N+](=O)[O-])ccc1Cl)c1ccccn1` gave aSyn 5UTR act -82.
`CN=C1S/C(=C\c2ccc(SC)cc2)C(=O)N1C` gave aSyn 5UTR act -98.
Screening Cc1cccc(C(=O)Nc2ccc3ccccc3c2)c1 returned aSyn 5UTR act -111.
Screening O=C(c1cc(-c2cccs2)on1)N1CCCc2ccccc21 returned aSyn 5UTR act -78.7.
For COC(=O)c1ccsc1NC(=O)c1ccc2c(c1)OCCO2 the results were aSyn 5UTR act -97.
`COc1ccc(Nc2nc(N3CCCC3)nc3ccccc23)c(OC)c1` gave aSyn 5UTR act -81.
Screening Cc1cc(=O)oc2cc(OCc3ccccc3)ccc12 returned aSyn 5UTR act -129.8.
For N#C/C(=C/c1ccc(N2CCCCCC2)o1)c1cccc(F)c1 the results were aSyn 5UTR act -286.
For O=C(/C=C/c1cccc(Oc2ccccc2)c1)N1CCOCC1 the results were aSyn 5UTR act -95.
For COC(=O)c1ccccc1NC(=O)CSc1nnc(-c2ccc(C)cc2)o1 the results were aSyn 5UTR act -129.8.
COc1ccc(/C=C/C(=O)c2ccc(Cl)s2)cc1O was read as aSyn 5UTR act -147.
Cc1cccc(N2CCN(C(=O)c3ccc(CS(=O)(=O)c4ccccc4C)o3)CC2C)c1 (stereo unspecified) was read as aSyn 5UTR act inactive.
COc1cc2ccccc2cc1C(=O)Nc1ccc(C)cc1 was read as aSyn 5UTR act -186.
Screening O=C(N[C@@H](Cc1ccccc1)C(=O)NC1CCCCCC1)c1ccco1 returned aSyn 5UTR act -78.
`Cc1ccc(NC(=O)c2ccc(OC(=O)COc3ccc(Cl)c(C)c3)cc2)cc1` gave aSyn 5UTR act -115.3.
`CC(=O)N(Cc1ccc(F)cc1)C1=C(NCCc2ccccc2)C(=O)c2ccccc2C1=O` gave aSyn 5UTR act inactive.
Screening O=C(N/N=C/C(Cl)=C/c1ccccc1)c1ccccc1F returned aSyn 5UTR act -191.5.
`NC(=O)C(C(=O)/C=C/c1ccc(Cl)cc1)=C1SCCS1` gave aSyn 5UTR act -114.
For Fc1ccccc1-c1csc(-c2cccnc2)n1 the results were aSyn 5UTR act -105.
Screening C(/C=C/c1ccco1)=N/N1CCN(c2ccccc2)CC1 returned aSyn 5UTR act -189.
`COc1ccccc1Nc1nc(-c2cccnc2)cs1` gave aSyn 5UTR act -110.
`COc1cc(OC)cc(C(=O)Nc2nc3ccccc3[nH]2)c1` gave aSyn 5UTR act -188.8.
COc1ccc(/C=C/C(=O)Nc2cc(=O)n(C)c(=O)n2C)cc1 was read as aSyn 5UTR act -104.
Screening CC1(C)CN=c2s/c(=C\c3ccc(Cl)cc3)c(=O)n2C1 returned aSyn 5UTR act -111.
`CCOC(=O)C(C#N)c1ccccn1` (stereo unspecified) gave aSyn 5UTR act -69.6.
For CCOC(=O)c1ccc(N2Cc3ccccc3C2=N)cc1 the results were aSyn 5UTR act -77.8.
Cc1ccc(N/N=C(\C#N)C(=N)N2CCCCC2)cc1 was read as aSyn 5UTR act -91.
CC(=O)Nc1nonc1NC(=O)c1ccc(C(C)(C)C)cc1 was read as aSyn 5UTR act -153.0.
Screening COc1ccc(N(CC(=O)Nc2cc(Cl)ccc2C)S(=O)(=O)c2c(C)noc2C)cc1 returned aSyn 5UTR act inactive.
`COC(=O)c1nn(-c2ccc3c(c2)CCN3C(C)=O)cc1O` gave aSyn 5UTR act inactive.
For O=c1[nH]c(=O)n([C@H]2C[C@H](O)[C@@H](CO)O2)cc1F the results were aSyn 5UTR act inactive.
For COc1ccc(NC(=O)N2CCn3c2nc2ccccc23)cc1 the results were aSyn 5UTR act -64.
